Common to all, as to set-up: scale not given: direction of the effect not stated beside the values
Test [1] addresses Protein translocase subunit SecA (Escherichia coli (strain K12)) (UniProt P10408). As to the kind of experiment: Assay to Identify E. coli SecA ATPase Inhibitors. Conditions: 30 µM. In kind it is functional.
The target of test [2] is T1, Ubiquitin-activating enzyme e1, putative (Leishmania donovani (strain BPK282A1)) (UniProt E9BSI1).
T1 sequence (whole entry): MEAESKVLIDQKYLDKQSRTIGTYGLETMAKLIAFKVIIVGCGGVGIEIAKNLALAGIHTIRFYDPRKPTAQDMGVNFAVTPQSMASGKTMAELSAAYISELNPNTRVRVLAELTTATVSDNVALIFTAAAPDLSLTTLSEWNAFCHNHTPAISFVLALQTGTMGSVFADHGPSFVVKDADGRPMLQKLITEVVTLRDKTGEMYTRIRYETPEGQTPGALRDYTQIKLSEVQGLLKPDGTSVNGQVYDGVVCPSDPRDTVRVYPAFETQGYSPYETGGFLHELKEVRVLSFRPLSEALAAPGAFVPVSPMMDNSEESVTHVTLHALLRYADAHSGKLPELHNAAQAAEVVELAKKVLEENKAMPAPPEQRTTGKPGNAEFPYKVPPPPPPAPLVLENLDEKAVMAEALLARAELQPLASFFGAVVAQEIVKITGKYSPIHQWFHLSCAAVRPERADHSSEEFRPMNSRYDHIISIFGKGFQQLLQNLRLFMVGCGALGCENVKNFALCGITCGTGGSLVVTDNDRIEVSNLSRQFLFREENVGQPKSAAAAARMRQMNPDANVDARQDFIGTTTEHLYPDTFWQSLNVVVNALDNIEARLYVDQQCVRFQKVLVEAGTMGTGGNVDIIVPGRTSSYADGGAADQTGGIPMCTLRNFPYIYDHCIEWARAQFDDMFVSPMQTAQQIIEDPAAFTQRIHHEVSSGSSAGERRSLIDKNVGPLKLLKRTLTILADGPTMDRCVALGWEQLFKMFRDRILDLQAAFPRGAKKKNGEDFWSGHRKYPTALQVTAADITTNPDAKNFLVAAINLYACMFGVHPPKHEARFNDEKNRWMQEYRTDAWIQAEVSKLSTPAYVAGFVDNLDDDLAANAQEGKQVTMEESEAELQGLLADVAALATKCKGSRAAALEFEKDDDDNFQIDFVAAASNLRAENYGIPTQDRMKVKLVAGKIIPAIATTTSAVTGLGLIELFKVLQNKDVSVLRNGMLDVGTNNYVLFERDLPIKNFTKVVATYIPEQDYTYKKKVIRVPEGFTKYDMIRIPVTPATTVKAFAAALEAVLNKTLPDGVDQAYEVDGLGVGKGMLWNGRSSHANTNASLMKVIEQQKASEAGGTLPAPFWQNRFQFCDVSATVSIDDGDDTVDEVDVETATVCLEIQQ
The test is described as follows: Leishmania donovani Ubiquitin Activating Enzyme (LdE1). In kind it is functional. Conditions: 30 µM.

For test [3], the target named is AMP-activated protein kinase, AMPK (Homo sapiens) (UniProt P54646+O43741+P54619+Q9UGJ0+Q9Y478+Q13131+Q9UGI9). As to the kind of experiment: AMP-dependent Kinase enzyme assay. An in vitro enzyme assay that detects ADP turnover that is directly proportional to AMPK activity. This uses naive AMPK that is activated during the assay with MK-8722. In kind it is functional. Conditions: 30 µM.

For test [4], the target named is Sialic acid-binding Ig-like lectin 9 (Homo sapiens) (UniProt Q9Y336). As to the kind of experiment: Hs-Siglec9 ALPHAscreen SOP 20170721. As to conditions: 10 µM. In general terms: In Alpha technology, singlet oxygen from a donor bead excites a nearby acceptor bead.
Another test has as its system Trypanosoma cruzi. As to the kind of experiment: Trypanosoma cruzi phosphomannomutase and mannose-1-phosphate guanylyltransferase assay. In kind it is functional. Conditions: 10 µM.
Test [5] addresses T2, Arginase-2, mitochondrial (Homo sapiens) (UniProt P78540).
T2 sequence (whole entry): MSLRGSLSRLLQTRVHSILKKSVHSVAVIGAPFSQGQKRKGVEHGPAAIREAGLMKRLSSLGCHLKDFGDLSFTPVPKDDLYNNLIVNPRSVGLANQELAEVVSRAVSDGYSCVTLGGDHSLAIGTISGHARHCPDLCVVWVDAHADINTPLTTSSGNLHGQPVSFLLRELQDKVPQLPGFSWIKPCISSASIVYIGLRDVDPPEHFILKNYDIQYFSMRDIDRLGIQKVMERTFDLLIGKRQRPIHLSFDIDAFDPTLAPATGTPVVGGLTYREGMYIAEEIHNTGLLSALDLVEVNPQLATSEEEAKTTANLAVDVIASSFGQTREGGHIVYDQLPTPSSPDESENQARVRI
The test is described as follows: in vitro enzyme assay to detect the production of urea directly proportional to the activity of Arginase II. Further: in the data most compounds retested in dose-response had high values. In kind it is functional. As to conditions: 33.3 µM.

Test [6] has as its target T3, Proteasome subunit beta (Trypanosoma cruzi) (UniProt O96673).
T3 sequence (whole entry): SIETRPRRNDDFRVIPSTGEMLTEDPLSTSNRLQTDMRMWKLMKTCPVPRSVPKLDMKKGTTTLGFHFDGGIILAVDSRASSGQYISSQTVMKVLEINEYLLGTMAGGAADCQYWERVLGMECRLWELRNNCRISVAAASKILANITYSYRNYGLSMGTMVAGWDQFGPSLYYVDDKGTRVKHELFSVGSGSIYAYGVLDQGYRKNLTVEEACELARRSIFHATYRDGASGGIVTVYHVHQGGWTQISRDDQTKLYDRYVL
The test is described as follows: Trypanosoma cruzi proteasome chymotrypsin-like activity (TcProtChymo) assay. Further: in the data most compounds retested in dose-response had high values. In kind it is functional. Conditions: 9.37 µM.

The species named for the next test is Homo sapiens. As to the kind of experiment: To identify inhibition of the IFN signalling (Jak-Stat) pathway via expression of an eGFP reporter gene under the control of an IFN-stimulated response element (ISRE) containing MxA promoter. In kind it is functional. As to conditions: 30 µM. Background: A reporter such as luciferase makes a cellular process visible.

The target of test [7] is T4, Tyrosyl-tRNA synthetase, putative (Trypanosoma cruzi (strain CL Brener)) (UniProt Q4DSP6).
T4 sequence (whole entry): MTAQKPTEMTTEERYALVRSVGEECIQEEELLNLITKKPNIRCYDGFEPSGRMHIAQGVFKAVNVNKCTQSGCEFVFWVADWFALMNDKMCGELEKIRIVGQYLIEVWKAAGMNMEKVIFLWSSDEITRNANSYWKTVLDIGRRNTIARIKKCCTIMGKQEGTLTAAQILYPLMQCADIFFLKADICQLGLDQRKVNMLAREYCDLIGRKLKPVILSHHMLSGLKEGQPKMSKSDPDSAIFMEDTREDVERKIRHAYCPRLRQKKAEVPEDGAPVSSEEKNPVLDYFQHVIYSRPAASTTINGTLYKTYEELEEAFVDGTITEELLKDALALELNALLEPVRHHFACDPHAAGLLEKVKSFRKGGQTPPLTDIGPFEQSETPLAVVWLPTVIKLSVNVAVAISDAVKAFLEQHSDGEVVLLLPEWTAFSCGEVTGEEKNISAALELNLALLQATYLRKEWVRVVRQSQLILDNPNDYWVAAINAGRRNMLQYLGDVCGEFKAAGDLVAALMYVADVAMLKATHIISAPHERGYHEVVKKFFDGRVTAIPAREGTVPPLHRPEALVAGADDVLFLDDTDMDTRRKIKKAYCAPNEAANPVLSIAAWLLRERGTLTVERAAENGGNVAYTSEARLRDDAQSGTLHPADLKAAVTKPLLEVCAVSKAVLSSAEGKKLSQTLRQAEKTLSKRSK
As to the kind of experiment: Trypanosoma cruzi tyrosyl tRNA synthetase (TcYRS) _High Tyrosine SOP. Further: in the data most compounds retested in dose-response had high values. In kind it is functional. Conditions: 30 µM.

Test [8] deals with T4, Tyrosyl-tRNA synthetase, putative (Trypanosoma cruzi (strain CL Brener)). The test is described as follows: Trypanosoma cruzi tyrosyl tRNA synthetase (TcYRS) SOP. In kind it is functional. Conditions: 30 µM.
Test [9] deals with Chromo domain-containing protein 1 (Saccharomyces cerevisiae (strain ATCC 204508 / S288c) (Baker's yeast)) (UniProt P32657). As to the kind of experiment: ScCHD-1 Enzyme Inhibition Assay. Further: in the data most compounds retested in dose-response had high values. In kind it is functional. As to conditions: 30 µM.

SMILES strings stand for the structures. For some assays here: Entries with a potency or affinity are not part of this list.

Sequence of Protein translocase subunit SecA (Escherichia coli (strain K12)) (P10408 whole entry): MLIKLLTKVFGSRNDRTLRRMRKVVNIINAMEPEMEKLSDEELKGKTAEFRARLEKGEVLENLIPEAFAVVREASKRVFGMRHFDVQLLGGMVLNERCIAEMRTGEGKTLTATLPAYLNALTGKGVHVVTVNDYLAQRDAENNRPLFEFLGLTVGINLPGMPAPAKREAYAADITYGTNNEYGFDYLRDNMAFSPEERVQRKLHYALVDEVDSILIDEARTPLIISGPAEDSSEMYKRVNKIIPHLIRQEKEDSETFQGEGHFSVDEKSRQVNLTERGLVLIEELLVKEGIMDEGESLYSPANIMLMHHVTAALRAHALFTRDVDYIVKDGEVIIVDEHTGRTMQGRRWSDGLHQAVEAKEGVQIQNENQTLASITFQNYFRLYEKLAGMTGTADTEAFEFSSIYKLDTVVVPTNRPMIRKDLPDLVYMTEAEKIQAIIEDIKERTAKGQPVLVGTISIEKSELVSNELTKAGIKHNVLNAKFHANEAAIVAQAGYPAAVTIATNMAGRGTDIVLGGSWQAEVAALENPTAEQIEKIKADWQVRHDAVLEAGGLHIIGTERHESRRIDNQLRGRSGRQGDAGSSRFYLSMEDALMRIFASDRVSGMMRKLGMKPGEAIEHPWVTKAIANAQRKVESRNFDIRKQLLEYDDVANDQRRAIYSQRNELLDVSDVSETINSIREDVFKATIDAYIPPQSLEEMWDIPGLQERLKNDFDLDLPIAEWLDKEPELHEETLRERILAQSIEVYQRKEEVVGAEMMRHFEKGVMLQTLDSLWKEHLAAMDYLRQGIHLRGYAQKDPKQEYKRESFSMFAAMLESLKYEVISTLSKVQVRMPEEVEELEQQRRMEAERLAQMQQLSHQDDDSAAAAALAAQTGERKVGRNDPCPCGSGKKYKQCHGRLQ
Sequence of Chromo domain-containing protein 1 (Saccharomyces cerevisiae (strain ATCC 204508 / S288c) (Baker's yeast)) (P32657 whole entry, the tested form may be a part): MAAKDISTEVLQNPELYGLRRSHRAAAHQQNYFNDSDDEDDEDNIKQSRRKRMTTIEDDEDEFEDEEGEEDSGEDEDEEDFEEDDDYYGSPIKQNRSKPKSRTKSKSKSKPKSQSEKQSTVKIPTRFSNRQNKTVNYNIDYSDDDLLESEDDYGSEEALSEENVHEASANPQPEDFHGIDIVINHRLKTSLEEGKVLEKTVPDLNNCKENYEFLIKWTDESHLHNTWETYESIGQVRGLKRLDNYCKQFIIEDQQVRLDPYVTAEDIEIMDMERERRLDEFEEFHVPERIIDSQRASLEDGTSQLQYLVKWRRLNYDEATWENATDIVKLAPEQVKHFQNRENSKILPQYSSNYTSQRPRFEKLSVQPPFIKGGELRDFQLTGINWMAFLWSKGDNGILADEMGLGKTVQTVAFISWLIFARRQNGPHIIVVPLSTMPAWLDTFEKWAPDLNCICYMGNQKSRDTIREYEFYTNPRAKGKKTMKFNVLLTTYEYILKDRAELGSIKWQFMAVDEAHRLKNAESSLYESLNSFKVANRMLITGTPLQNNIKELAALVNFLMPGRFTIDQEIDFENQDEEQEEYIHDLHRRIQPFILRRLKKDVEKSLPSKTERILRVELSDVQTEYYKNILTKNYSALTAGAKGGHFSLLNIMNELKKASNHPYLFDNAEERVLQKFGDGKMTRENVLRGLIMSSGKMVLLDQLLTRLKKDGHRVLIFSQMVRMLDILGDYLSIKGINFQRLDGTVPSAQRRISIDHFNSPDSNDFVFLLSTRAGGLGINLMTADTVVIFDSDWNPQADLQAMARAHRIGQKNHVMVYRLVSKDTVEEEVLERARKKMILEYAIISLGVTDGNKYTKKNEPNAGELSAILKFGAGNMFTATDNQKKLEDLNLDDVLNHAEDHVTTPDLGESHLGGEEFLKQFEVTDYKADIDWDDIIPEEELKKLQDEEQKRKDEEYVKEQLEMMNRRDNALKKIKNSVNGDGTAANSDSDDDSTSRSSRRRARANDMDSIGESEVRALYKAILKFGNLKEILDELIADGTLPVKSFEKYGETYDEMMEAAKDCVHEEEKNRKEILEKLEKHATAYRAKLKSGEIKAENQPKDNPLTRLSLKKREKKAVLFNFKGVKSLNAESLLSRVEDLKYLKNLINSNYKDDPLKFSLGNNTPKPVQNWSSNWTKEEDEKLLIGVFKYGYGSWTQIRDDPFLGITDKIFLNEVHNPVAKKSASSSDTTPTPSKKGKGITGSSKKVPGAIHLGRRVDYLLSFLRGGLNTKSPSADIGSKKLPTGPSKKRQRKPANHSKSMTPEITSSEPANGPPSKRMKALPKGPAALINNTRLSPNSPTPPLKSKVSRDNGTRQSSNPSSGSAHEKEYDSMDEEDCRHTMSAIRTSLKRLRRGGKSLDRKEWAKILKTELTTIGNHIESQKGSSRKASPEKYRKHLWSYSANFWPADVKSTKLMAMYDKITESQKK
Sequence of Sialic acid-binding Ig-like lectin 9 (Homo sapiens) (Q9Y336 whole entry): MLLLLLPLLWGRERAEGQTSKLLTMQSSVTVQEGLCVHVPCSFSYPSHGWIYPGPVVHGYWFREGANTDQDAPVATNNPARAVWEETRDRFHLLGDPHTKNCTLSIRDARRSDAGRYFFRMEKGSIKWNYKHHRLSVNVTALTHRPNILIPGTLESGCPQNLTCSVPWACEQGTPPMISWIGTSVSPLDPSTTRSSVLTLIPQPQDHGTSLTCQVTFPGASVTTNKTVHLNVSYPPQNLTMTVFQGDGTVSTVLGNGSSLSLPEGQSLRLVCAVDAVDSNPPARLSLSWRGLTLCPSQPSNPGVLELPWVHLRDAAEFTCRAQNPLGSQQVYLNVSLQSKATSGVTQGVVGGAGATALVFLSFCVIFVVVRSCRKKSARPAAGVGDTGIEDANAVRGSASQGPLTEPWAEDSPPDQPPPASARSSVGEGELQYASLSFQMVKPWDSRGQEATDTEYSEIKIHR

Consider `CN1CCC(NC(=O)NCc2csc(Br)c2)CC1`, for which the Percent Effect in test [1] is -2.29%; in test [2], 13.5%; in test [3], 4.89%; in test [4], 6.05%; in the test with Trypanosoma cruzi, 3.25%; in [5], -3.88%. The Percent Effect is 10.4% in [6]; 2.14% in the test listed under Homo sapiens; 9.9% in test [7]; 18.3% in test [8]; -4.58% in test [9].

On to `CCOc1ccc(C#N)cc1NCC(=O)Nc1cc(C)no1`, for which the Percent Effect in test [1] is -6.06%; in test [2], 17.7%; in [3], -5.05%; in test [4] it was -0.0832%; with Trypanosoma cruzi it was 3.68%; in test [5] it was -7.99%. In addition, the Percent Effect in test [6] was 4.34%; in the test listed under Homo sapiens, -2.7%; in [7], 3.45%; in test [8] it was -130%; in [9], -5.12%.

Regarding `CC(O)CN1CCN(C(=O)c2cccc(CC#N)c2)CC1` (stereo not given), the Percent Effect in [1] was -0.303%; in test [2], 23.4%; in test [3], -4.34%; in [4] it was -2.88%; in the test on Trypanosoma cruzi, 0.749%; in test [5], 3.92%. Besides, the Percent Effect was 12.7% in test [6]; 27% in the test listed under Homo sapiens; 6.8% in test [7]; 2.44% in test [8]; -4.3% in [9].

Take `Cc1nc(CCNC(=O)N2CCC(Cc3cnn(C)c3)C2)cs1` (stereo not given): the Percent Effect is -5.52% in test [1]; 2.63% in [2]; 9.75% in test [3]; 4.12% in [4]; -0.682% with Trypanosoma cruzi; 116% in [5]. Also, the Percent Effect was 19.9% in test [6]; -10.1% in the test listed under Homo sapiens; 2.13% in test [7]; 5.2% in [8]; -2.02% in test [9].

With `CNc1cccc(C2CCCN(C(=O)c3ccncc3)C2)n1` (stereo not given), the Percent Effect in test [1] is -4.49%; in test [2], 6.76%; in test [3], 12.2%; in [4] it was 0.305%; in the test with Trypanosoma cruzi, 4.74%; in test [5], -0.232%. Further, the Percent Effect in test [6] was 8.27%; in the test filed under Homo sapiens it was -2.26%; in [7], 6.45%; in test [8], 11.7%; in test [9], -14.3%.

Consider `c1ccc(CC2CCN(Cc3ccnc(-c4cccnc4)n3)CC2)cc1`, for which the Percent Effect was 0.966% in test [1]; -4.05% in test [2]; 9.39% in test [3]; 1.78% in [4]; 0.198% in the test on Trypanosoma cruzi; 1.16% in test [5]. Besides, the Percent Effect in test [6] was -1.56%; in the test filed under Homo sapiens, 18.1%; in test [7] it was 4.3%; in [8], 6.49%; in test [9], 7.16%.

Turning to `Cc1ncnc2c1CCN(Cc1cccs1)CC2`, the Percent Effect in [1] is -2.76%; in [2], 8%; in test [3], 10%; in test [4] it was -1.57%; in the test on Trypanosoma cruzi, -6.18%; in test [5], -55.7%. In addition, the Percent Effect in test [6] was -1.2%; in the test listed under Homo sapiens it was 10.4%; in test [7], 8.33%; in [8], 7.5%; in [9], -6.96%.

As to `Cc1ccccc1C1(C(=O)NCCN2CCCC2)CCOCC1`, the Percent Effect in [1] is -0.0334%; in test [2], 10.8%; in [3], -6.54%; in [4] it was -0.683%; in the test with Trypanosoma cruzi, -0.283%; in test [5] it was -8.42%. The Percent Effect in [6] is 16.2%; in the test listed under Homo sapiens it was 20.7%; in [7], 9.36%; in [8], 18.5%; in test [9] it was -8.78%.

Take `CC[C@@H](CO)NC(=O)c1coc(COc2ccc(OC)cc2)n1`: the Percent Effect in [1] is -3.54%; in [2], 10.8%; in test [3], -5.65%; in [4], -1.14%; in the test on Trypanosoma cruzi, -2.05%; in test [5], -0.744%. Besides, the Percent Effect in test [6] was 5.58%; in the test listed under Homo sapiens it was -2.06%; in [7], 6.45%; in [8] it was 18.5%; in test [9] it was -1.77%.

For the compound `CNC(=O)CCc1cc(C)nc(C2CCCN2)n1` (stereo not given), the Percent Effect in test [1] was -2.12%; in test [2], -1.35%; in test [3], 6.23%; in test [4], 2.54%; with Trypanosoma cruzi it was -1.78%; in test [5], 3.02%. The Percent Effect in test [6] was 5.62%; in the test listed under Homo sapiens it was 13.2%; in test [7], 3.23%; in test [8], -3.9%; in [9], 6.64%.

For the origin of these results see ChEMBL document CHEMBL3988442, “University of Dundee, Small-Polar-MMV Screening Library” (2021).
